Screens: PubChem, The Scripps Research Institute Molecular Screening Center
Hits are enriched below; roughly 3.5% of the tested compounds scored in any of these assays.
FBW7 activator: human FBW7 E3 ligase activation, primary screen; Q969H0; AlphaScreen FBW7–phospho-cyclin E peptide binding, activator screen; normalized activity (activation), % at 26.1 µM; actives 0.13% (n = 650,000); AID 1259310; in the data active = normalized activity above about 1.9%;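 also: purified mutant Fbw7 with reduced substrate affinity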
TEAD-YAP inh: TEAD-YAP interaction inhibition; HEK-TIYL cells, TEAD-Gal4/YAP UAS-luciferase luminescence; inhibition, % at 9.12 µM; actives 1.4% (n = 640,000); in the data active = inhibition above about 32%;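 also: 0% = median of test compound wells and 100% = reference inhibitor wells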
GPR151 activ: activates the human receptor GPR151; Q8TDV0; PathHunter beta-arrestin GPR151 cells, luminescence; activation, % at 11.2 µM; actives 1% (n = 650,000); AID 1508602; in the data active = activation above about 4.9%;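 also: 0% = median of compound wells and 100% = cells with positive control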
Target sequence (Q8TDV0 whole entry, looked up): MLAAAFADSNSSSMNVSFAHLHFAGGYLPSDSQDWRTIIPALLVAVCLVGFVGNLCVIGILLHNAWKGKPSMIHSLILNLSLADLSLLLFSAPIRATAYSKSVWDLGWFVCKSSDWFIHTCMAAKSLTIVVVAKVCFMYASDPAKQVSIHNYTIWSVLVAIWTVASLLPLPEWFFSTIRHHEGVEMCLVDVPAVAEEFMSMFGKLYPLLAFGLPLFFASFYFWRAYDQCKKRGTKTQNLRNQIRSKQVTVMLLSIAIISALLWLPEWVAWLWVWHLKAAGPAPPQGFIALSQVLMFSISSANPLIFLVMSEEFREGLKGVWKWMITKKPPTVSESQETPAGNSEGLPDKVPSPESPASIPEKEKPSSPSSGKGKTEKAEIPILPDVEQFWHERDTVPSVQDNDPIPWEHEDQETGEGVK
MITF inh: human MITF inhibition, primary screen. AlphaScreen MITF homodimerization, bead proximity signal. inhibition, % at 2.6 µM. actives 0.91% (n = 650,000). AID 1259374; in the data active = inhibition above about 50%;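 also: 0% = vehicle wells with protein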
* marks the source's active call; other numbers are inactive results; ! = not confirmed by another sample.

SMILES	FBW7 activator	TEAD-YAP inh	GPR151 activ	MITF inh
COc1ccccc1N1CCN(c2ncc(C(=O)N3CCN(C)CC3)c3ccccc23)CC1	0	35*	1	8
Cn1c(C(=O)N2CCCC(C(=O)NCCCN3CCCC3)C2)cc2sccc21 (stereo not given)	0	-5	1	2
COc1ccc(C2=NN(C(C)=O)C(c3ccccc3)C2)cc1OC (stereo not given)	1	-17	1	10
Cc1ccc(N(C(=O)c2ccccc2)C2CCS(=O)(=O)C2)cc1 (stereo not given)	0	-41	-1	5
Cc1cc(OCC(=O)Nc2c(C)nn(Cc3ccc(F)cc3)c2C)ccc1[N+](=O)[O-]	0	54*	0	10
Cc1cnc(Nc2nccc3ccccc23)nc1Nc1ccc2c(c1)OCO2	0	6	-1	-4
CCn1c2ccccc2c2cc(/C=C(\C#N)c3nn(CCO)c(N)c3C#N)ccc21	0	49*	0	0
N#Cc1ccccc1OCC(=O)NC(=O)NC1CCCC1	0	62*	-6	-2
COc1ccc(CCNC(=O)c2sc3ncnc(N4CCN(c5ccccc5)CC4)c3c2C)cc1OC	0	-2	1	0
COC(=O)c1nn(-c2ccc(F)c(Cl)c2)cc1O	0	-31	0	6
O=C(Nc1ccc2[nH]ncc2c1)C1CCN(C(=O)c2cc3cc(Cl)ccc3[nH]2)CC1	-1	-6	1	1
C/C(=N/NC(=O)c1cc(C)oc1C)c1ccc(O)cc1	0	-19	-3	8
C/C(=N\NC(=O)c1cccs1)c1ccc(Cl)cc1Cl	0	-13	2	3
c1csc(CNc2ccc(-c3nc4ccccc4s3)cc2)c1	0	86*	-6	1
CN1CCN(c2ncn(-c3ccc(Nc4ncc(F)c(-c5cc(F)cc(N6CCOCC6)c5)n4)cc3)n2)CC1	0	77*	1	0
Cc1cccc(-n2ncc3c(N4CCC(Cc5ccccc5)CC4)ncnc32)c1	0	-8	2	12
COc1ccc(C2Oc3c(OC)cccc3C3CC(c4ccc(C)o4)=NN32)cc1 (stereo not given)	0	40*	1	11
COc1cc(Br)cc(/C=N/NC(=O)c2cc(C)[nH]n2)c1O	0	19	1	55*
COC(=O)c1ccc(Nc2cc(C)nc3cc(Cl)ccc23)cc1	0	49*	0	-2
Cc1ccc(/C=C2/SC(N3CCN(C)CC3)=NC2=O)cc1	0	3	-1	58*
CCc1ccc(C2=CC(c3ccccc3F)n3ncnc3N2)cc1 (stereo not given)	0	-1	0	2
O=C(NCCc1ccccc1)c1ccc(OC2CCN(C(=O)c3ccsc3)CC2)cc1	0	1	-1	8
Cc1nc(C)n(-c2ccc(Nc3cc4cc(-c5cn[nH]c5)ccc4cn3)cc2)n1	0	85*	0	11
CCOc1ccccc1N(C)S(=O)(=O)c1ccc2[nH]cc(C(=O)NCc3cccnc3)c(=O)c2c1	0	63*	0	15
Nc1c(C(=O)Nc2ccc(F)cc2)sc2nc3c(c(-c4ccccc4Cl)c12)CCC3	0	10	-1	3
SMILES	FBW7 activator	TEAD-YAP inh	GPR151 activ	MITF inh
COc1ccc(COn2ccc3ccc(S(C)(=O)=O)cc32)cc1	0	42*	0	-3
COc1ccc(OC)c(NC2=CC(=O)CC(c3ccccc3)C2)c1 (stereo not given)	0	55*	0	1
CC(Oc1cccc(Cl)c1)C(=O)Nc1ccc(F)c([N+](=O)[O-])c1 (stereo not given)	0	34*	0	9
O=C(Nc1cccc2ccccc12)N1CC=C(n2c(=O)[nH]c3ccccc32)CC1	0	-3	1	-7
COc1ccc(CC(=O)OCC(=O)Nc2ccc(I)cc2)cc1	0	6	3	-6
CC(C)N(C)Cc1nnnn1CC(=O)NCC(c1ccccc1)c1ccccc1	0	7	-1	-1
CS(=O)(=O)C1=NN2C(=N)/C(=C\c3ccc(Br)o3)C(=O)N=C2S1	0	-10	3	79*
COc1ccccc1C(=O)Nc1nc2ccc(NC(C)=O)cc2s1	0	12	0	-26
CCc1ccc(NC(=O)CSC2=C(C#N)C(c3ccc(C)o3)C3=C(CCCC3=O)N2)cc1 (stereo not given)	1	20	0	2
Cc1cc(C)n(-c2cc(NCCNC(=O)Nc3cccc(F)c3C)ncn2)n1	0	16	-2	2
COC(=O)c1c(NC(=O)c2cccc(C(F)(F)F)c2)sc2c1CCCCC2	0	8	0	-7
Nc1nc(NCCCN2CCCC2=O)cc(N2CCN(Cc3ccc4c(c3)OCO4)CC2)n1	0	-5	0	7
Cc1ccc(C(=O)N2CCN(c3ccc([N+](=O)[O-])cc3)CC2)c(Cl)c1	0	35*	-1	-4
Cc1ccc(-n2nc(C)c(NC(=O)CCl)c2C)cc1C	0	45*	2	-7
COc1ccc(-c2nc3cc(C)ccc3o2)cc1N	0	88*	-8	13
